Where “and” joins values, the source holds several entries; their conditions need not be identical. Identical values can stand only once. Screen size: about 420,000 compounds; about 540 (0.13%) were called active. Rule as the data show it: active = activity change below about -50%; inconclusive = mostly about -30% to -49%; inactive = weaker than that. Only a selection was taken, and actives are over-represented in it overall. A structure can be active in one record and inactive in another.

Chain of Phosphatidylinositol 4-kinase type 2-alpha (Homo sapiens) (Q9BTU6 whole entry, looked up): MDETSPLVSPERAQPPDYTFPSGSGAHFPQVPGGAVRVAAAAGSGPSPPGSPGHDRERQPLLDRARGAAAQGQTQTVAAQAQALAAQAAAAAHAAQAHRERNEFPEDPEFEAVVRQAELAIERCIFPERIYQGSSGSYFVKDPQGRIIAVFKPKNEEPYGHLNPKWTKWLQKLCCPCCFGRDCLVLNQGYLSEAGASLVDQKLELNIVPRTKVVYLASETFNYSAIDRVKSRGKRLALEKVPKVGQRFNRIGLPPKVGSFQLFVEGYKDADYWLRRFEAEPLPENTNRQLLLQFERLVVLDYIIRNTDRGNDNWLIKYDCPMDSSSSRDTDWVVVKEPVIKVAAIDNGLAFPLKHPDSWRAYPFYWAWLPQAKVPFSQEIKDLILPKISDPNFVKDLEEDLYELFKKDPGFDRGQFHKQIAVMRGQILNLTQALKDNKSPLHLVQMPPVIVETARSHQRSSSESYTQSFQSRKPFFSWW

In the test the target is Phosphatidylinositol 4-kinase type 2-alpha (Homo sapiens) (UniProt Q9BTU6). Nature of the test: qHTS for small molecular inhibitors of PI4K2A.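 Also: -100% = wells without enzyme as full effect.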 Conditions: purified PI4K2A, ADP-Glo luminescence, 1 h; at 76.9 µM, stronger effect = lower value. The text has this:
The phosphatidylinositol 4-phosphate (PI4P) is emerging as a key regulator of lipid transfer in ER-membrane contact sites. The four different phosphatidylinositol 4-kinase (PI4K) enzymes generate PI4P in different membrane compartments supporting distinct cellular processes many of which are crucial for the maintenance of cellular integrity but also hijacked by intracellular pathogens. The goal of this screening project is to search for small molecular inhibitors of PI4K2A based on a high throughput screening strategy.The ADP-Glo assay was used as a starting point to develop a miniaturized version for HTS applications. To implement the HTS screen, the PI4K ADP-Glotrade mark Kinase assay (Promega, V9102) was miniaturized for the 1536-well format used at NCGC.
For the robotic screening, the ADP-Glo assay using the ADP-Glotrade mark Kinase Assay kit from Promega was miniaturized and optimized on 1536-well white solid bottom plates (Greiner Bio-one). The substrate, 1.2 mM PI, prepared in the assay buffer (40mM Tris pH7.5, 20mM MgCl2, 1mM EGTA, 0.4% Triton X-100, 0.5mM DTT, 0.5mg/ml BSA) and PI4K2A enzyme, diluted also in the assay buffer to 4ug/mL, were dispensed onto the plates in equal volumes (1microl/well), pinned with 23 nL/well tested compounds or control followed by dispensation of 1microl/well 300microM ATP. The plates were incubated for one hour. Then, 2 µL/well of ADP-Glo reagent was added and incubated for 40 minutes. Next, 4microL/well of Kinase Detection Buffer was added to the plates and incubated for additional 40 minutes. All incubation steps were performed at ambient temperature. The resulting luminescence signal was measured on Viewlux plate reader (PerkinElmer). Adenosine, a partial non-specific inhibitor, was used as a positive control at 100microM final concentration to assess the assay's quality and plate-to-plate reproducibility. We also used "no enzyme" control to gauge the assay's maximal potential inhibition (IC100).
A general note: In qHTS, concentration-response curves come from the screen itself.
Turning to `CCOC(=O)c1c(C)[nH]c(C)c1S(=O)(=O)N1CCC(C(=O)Nc2ccc(C)c(Cl)c2)CC1`, the activity change, negative = inhibition is 0.586% (inactive).
Consider `CC(=O)c1ccc(NC(=O)c2nc3nc(C)cc(C(F)F)n3n2)cc1`, for which the activity change, negative = inhibition was 0.438% (inactive).
Regarding `Nc1ncnc2c1c(I)cn2[C@@H]1C[C@H](N)[C@@H](O)[C@H]1O`, the activity change, negative = inhibition was -21.5% (inactive).
For the compound `COc1cccc(NC(=O)CN2C(=O)c3ccccc3Sc3ncccc32)c1`, the activity change, negative = inhibition was 0.541% (inactive).
Under `Cc1ccc(C(=O)Nc2ccccc2F)cc1S(=O)(=O)N1CCOCC1` stands -6.24% (inactive); under `CCOc1ccc(NC(=O)Cn2c(=O)n(CCCC(=O)NCc3ccc4c(c3)OCO4)c(=O)c3ccccc32)cc1`, -1.29% (inactive); under `Cc1[nH][nH]c(=O)c1C(c1ccc(-c2ccc(Cl)cc2)o1)c1c(C)[nH][nH]c1=O`, -14% (inactive).
The value for `COc1cccc(-c2cc(C(=O)Nc3ccc(C)cc3)[nH]n2)c1` was -3.12% (inactive); that for `CCOC(=O)c1ccc(N2C(=O)c3[nH]nc(-c4ccccc4)c3C2c2ccc(C(C)C)cc2)cc1` (centres undefined) was 4.25% (inactive).
Under `Cc1ccc(-n2ncc3c(N4CCC(C(N)=O)CC4)ncnc32)cc1` stands -0.0422% (inactive); under `CS(=O)(=O)N1CCc2cc(C(=O)Nc3ccccc3)ccc21`, -7.3% (inactive).
On to `CCOc1ccc(C(NC(=O)c2cc(OC)c(OC)c(OC)c2)c2cc(Cl)c3cccnc3c2O)cc1` (centres undefined), for which the activity change, negative = inhibition is -3.07% (inactive).
Under `O=C(OCC(O)CO)c1ccccc1Nc1ccnc2c(C(F)(F)F)cccc12` (centres undefined) stands 0.766% (inactive); under `CSc1ccccc1N1CCN(CCCCCC(=O)NC2CCCc3ccccc32)CC1` (centres undefined), 3.17% (inactive).
The value for `CCC1=Nc2cc(C(=O)NCC(C)c3ccccc3)ccc2Sc2ccc(C)cc21` (centres undefined) was -0.814% (inactive); that for `COc1cc(/C=C/C(N)=O)cc(OC)c1OC` was -0.706% (inactive).
Under `COc1cc(CNC(=O)c2cc3n(n2)CCCN(Cc2cccc(F)c2)C3=O)cc(OC)c1OC` stands -0.346% (inactive).
For the compound `CCOCCCNC(=O)c1c(NC(=O)Cc2coc3ccc(C)cc23)sc2c1CCC2`, the activity change, negative = inhibition was -1.23% (inactive).
The value for `O=C(OC1CCOC1=O)c1ccc(-c2nc3ccccc3s2)s1` (centres undefined) was -52.4% (active); that for `COc1ccc(C(=O)NCC(c2ccc(N(C)C)cc2)N2CCc3ccccc32)c(OC)c1` (centres undefined) was 0.413% (inactive).
Under `Cc1cc(C)c(NC(=O)CN2C(=O)c3cccnc3Oc3ccc(Cl)cc32)c(C)c1` stands -3.1% (inactive).
Under `Cc1nn2c(=O)cc(COC(=O)c3cccc(NC(=O)COc4ccccc4Cl)c3)nc2s1` stands 3.91% (inactive).
Take `CC(C)CNc1ncnc2c1nnn2C`: the activity change, negative = inhibition was 1.45% (inactive).
Under `COc1ccc(Nc2ncc(C(=O)Nc3cc(C)ccc3OC)c3ccccc23)cc1` stands 2.21% (inactive).
The value for `COc1ccc(-c2cc(C(=O)NC(Cc3c[nH]c4ccccc34)C(=O)O)c(C)o2)cc1OC` (centres undefined) was -4.82% (inactive); that for `COc1ccc(-c2nnc(SCC(=O)Nc3ccc(C(C)C)cc3)nc2-c2ccc(OC)c(OC)c2)cc1OC` was 0.608% (inactive).
For the compound `O=C(COc1cccc(F)c1)Oc1ccc(C(=O)c2ccccc2)cc1`, the activity change, negative = inhibition is -2.11% (inactive).
On to `O=C1/C(=C\c2ccc([N+](=O)[O-])cc2)CS(=O)(=O)C/C1=C/c1ccc([N+](=O)[O-])cc1`, for which the activity change, negative = inhibition was -53% (active).
As to `CCOc1ccc(NC(=O)CSc2c3c(nc4ccccc24)CCCC3)cc1`, the activity change, negative = inhibition was -3.16% (inactive).
The value for `CCOC(=O)c1[nH]c(C)c(CCC(=O)N2CCN(c3ccccc3)CC2)c1C` was -2.94% (inactive); that for `CC(=O)c1ccc(NC(=O)COc2ccccc2-c2nc(-c3ccccc3)no2)cc1` was -0.609% (inactive); that for `CCOc1ccccc1NC(=O)Cn1c(=O)n(-c2cccc(C)c2)c(=O)c2c1c1cc(OC)ccc1n2C` was 5.68% (inactive).
Take `CCCc1c2oc(C(=O)O)cc(=O)c2cc2c(=O)cc(C(=O)O)n(CC)c12`: the activity change, negative = inhibition was 0.586% (inactive).
The value for `CCCCOc1ccc(CN2C(=O)C(=O)c3cc(Br)cc(C)c32)cc1OC` was 13% (inactive).
The value for `CCOc1ccc(NC(=O)c2ccc(NC(=O)COC(=O)c3ccc(NC(=O)CC#N)cc3)cc2)cc1` was -84.7% (active); that for `CCC(=O)Nc1ccccc1-c1nc2ccccc2n(CC(=O)Nc2ccc(C)c(C)c2)c1=O` was 0.486% (inactive); that for `O=C(CSc1cn(CC(=O)N2CCOCC2)c2ccccc12)Nc1ccccc1` was -0.303% (inactive).
The value for `O=C(Cn1ccc(=O)[nH]c1=O)Nc1ccc(C(=O)O)c(O)c1` was -9.18% (inactive); that for `Cc1cc2oc(C(=O)N(Cc3ccc(Cl)cc3)Cc3ccco3)c(C)c2cc1Cl` was -5.36% (inactive).
Consider `CC(=O)/C(C)=N/O`, for which the activity change, negative = inhibition was -0.649% (inactive).
The value for `CCOc1ccc(NC(=O)N(CC(C)C)CC(C)C)cc1` was 7.41% (inactive); that for `CCc1ccc(/C=N/NC(=O)c2nnn(-c3nonc3N)c2CN2CCc3ccccc32)cc1` was 2.23% (inactive); that for `CCOC(=O)c1cccc(NS(=O)(=O)c2cc(-c3cnc(C)o3)ccc2OC)c1` was -9.3% (inactive).
With `O=C(Nc1ccc(C(=O)O)c(O)c1)c1ccccc1`, the activity change, negative = inhibition was -14.9% (inactive) and -50.4% (active).
For the compound `CC(=O)Nc1ccc(NC(=O)c2cc3sccc3n2Cc2ccc(F)cc2)cc1`, the activity change, negative = inhibition was -0.493% (inactive).
For `CCc1ccccc1NC(=O)c1ccc(F)c(S(=O)(=O)NC2CCCCCC2)c1`, the activity change, negative = inhibition was 3.89% (inactive).
For the compound `Cc1ccc(S(=O)(=O)c2cn(Cc3ccccc3)c3cc(N4CCCC4)c(F)cc3c2=O)c(C)c1`, the activity change, negative = inhibition was 2.36% (inactive).
Under `O=C(O)c1ccc(-n2cccc2)cc1O` stands 1.97% (inactive); under `COc1ccc(CCNC(=O)CCCn2c(=O)c3ccccc3n(Cc3ccc(F)cc3Cl)c2=O)cc1OC`, 1.26% (inactive); under `COc1ccccc1CNC(=O)CCn1c(=O)c2ccccc2n(CC(=O)Nc2ccc(Br)cc2F)c1=O`, 2.55% (inactive).
The value for `CC1(C)S[C@@H]2[C@H](N=CN3CCCCCC3)C(=O)N2[C@H]1C(=O)O` was -3.84% (inactive).
The value for `COc1ccc(-c2nc3ccccc3o2)cc1NC(=O)c1cc([N+](=O)[O-])ccc1N1CCOCC1` was -1.07% (inactive); that for `COc1ccccc1N1CCN(C2C(=O)c3ccccc3N2C(C)=O)CC1` (centres undefined) was 2.81% (inactive); that for `O=S(=O)(NCCc1nnc2ccc(SCc3ccc(Cl)cc3Cl)nn12)c1ccccc1` was 1.68% (inactive).
Turning to `CN1CC[C@H](c2c(O)cc(O)c3c(=O)cc(-c4ccccc4Cl)oc23)[C@H](O)C1`, the activity change, negative = inhibition is -3.75% (inactive).
Under `Oc1ccc(Cn2cc[nH]c2=S)cc1` stands 2.19% (inactive).
On to `COc1cccc(/C=N/NC(=O)C(=O)N2CCCC2)c1`, for which the activity change, negative = inhibition was -2.13% (inactive).
The value for `CN[C@@H]1[C@@H](O)[C@@H](O[C@@H]2[C@H](O)[C@H](O[C@H]3OC(CN)=CC[C@H]3N)[C@@H](N)C[C@H]2N)OCC1(C)O` (some centres undefined) was 3.62% (inactive).
Under `C=CC1(C)CC(=O)C2(O)C(C)(O1)C(OC(C)=O)C(O)C1C(C)(C)CCC(O)C12C` (centres undefined) stands -8.1% (inactive).
Under `CCCCOc1ccc(C(=O)Nc2cccc(-c3nc4ccccc4o3)c2C)cc1` stands -4.4% (inactive); under `O=C1COc2ccc(C(=O)COC(=O)c3ccccc3Cl)cc2N1`, 1.21% (inactive); under `COC(=O)CN1C(=O)CSc2ccc(S(=O)(=O)Nc3cc(C)ccc3C)cc21`, -1.14% (inactive).
For `COc1ccc(C(=O)Nc2ccccc2C(=O)N/N=C/c2ccc(O)c(OC)c2)cc1`, the activity change, negative = inhibition was -68.9% (active).
Consider `COc1ccc(Cl)cc1NC(=O)CSc1nc(=O)[nH]c2c1CCCC2`, for which the activity change, negative = inhibition is 3.81% (inactive).
Under `CCCc1nn2c(=O)cc(COC(=O)c3ccc(NC(=O)C(C)Oc4ccccc4)cc3)nc2s1` (centres undefined) stands -2.75% (inactive).
The value for `COc1ccc(OCCn2cc(C(=O)C3CCCCC3)c3ccccc32)cc1` was -0.826% (inactive).
For the compound `CCc1ccc(NC(=O)c2cnc3c(-c4ccccc4)c(C)nn3c2C)cc1`, the activity change, negative = inhibition was 0.0021% (inactive).
Under `CCOc1ccc(N/C=C/C(=O)c2ccccc2)cc1` stands -50.8% (active).
Under `O=C(NCc1ccc(F)cc1)c1ccc(Cn2c(SCc3ccc(F)cc3)nc3cccnc32)cc1` stands -1.71% (inactive).
In the case of `CC(C)(C)c1ccc(C(=O)NCC(c2ccc(Cl)cc2)N2CCOCC2)cc1` (centres undefined), the activity change, negative = inhibition is 1.67% (inactive).
As for `COc1cc(C(=O)Nc2ccc(-n3c(C)nc4ccccc4c3=O)cc2)cc(OC)c1OC`, the activity change, negative = inhibition was 6.04% (inactive).
Consider `CCc1ccccc1NC(=O)c1sc2nc3c(cc2c1N)CN(Cc1ccccc1)CC3`, for which the activity change, negative = inhibition was -2.17% (inactive).
Consider `COc1ccc(OC)c(NC(=O)C2CCCN(S(=O)(=O)c3ccc4c(c3)CCCC(=O)N4)C2)c1` (centres undefined), for which the activity change, negative = inhibition is -2.64% (inactive).
For `CCCCOc1ccc(C(=O)N2CC(=O)Nc3ccc(Br)cc3C2c2ccc(F)cc2)cc1` (centres undefined), the activity change, negative = inhibition was 0.252% (inactive).
The value for `Nc1c(C(=O)O)cnn1-c1ccccc1` was -60.3% (active).
Take `O=C1CSC(=S)N1/N=C/c1ccc(O)c([N+](=O)[O-])c1`: the activity change, negative = inhibition is -62.1% (active).
`COC(=O)c1ccc(OC)c(Cn2c(=O)n(Cc3ccccc3)c(=O)c3c2c2cc(OC)ccc2n3C)c1`: the activity change, negative = inhibition was 4.84% (inactive).
The value for `CCC(C(=O)Nc1cccc(-c2nc3cccnc3s2)c1C)c1ccccc1` (centres undefined) was 6.98% (inactive); that for `CCCCN(C)CCCNC(=O)CN1N=C(c2ccc(OC)cc2)CCC1=O` was -1.59% (inactive).
In the case of `Cc1ccc(-c2cn3c(n2)sc2cc(C(=O)NCCCc4ccccc4)ccc23)cc1`, the activity change, negative = inhibition was -1.39% (inactive).
The value for `CCOC(=O)c1cc2c(=O)n3ccccc3nc2n(CCCOC)c1=NC(=O)C(C)(C)Oc1ccc(Cl)cc1` was -2.85% (inactive); that for `CN(C)c1cccc(C(=O)Nc2nc3ccc(S(=O)(=O)NC(C)(C)C)cc3s2)c1` was 0.225% (inactive).
Under `COc1cccc(C(=O)c2cc3ccc(O)cc3oc2=O)c1` stands -61.7% (active).
With `Cc1ccc2onc(CC(=O)N3CCN(c4ccc(Cl)cc4)CC3)c2c1`, the activity change, negative = inhibition was 2.89% (inactive).
For `CO/N=C(/C(=O)N[C@@H]1C(=O)N2C(C(=O)O)=C(Cn3nnc(C)n3)CS[C@H]12)c1csc(N)n1`, the activity change, negative = inhibition was -10.8% (inactive).
The value for `O=c1ccc2c(-c3ccccc3S(=O)(=O)O)c3ccc(O)c(O)c3oc-2c1O` was -68% (active); that for `COc1cccc(C(=O)Nc2ccc(N3CCCC3)cc2)c1` was -68.3% (active); that for `COc1cccc(C(=O)Nc2ccc3oc(-c4ccc5ccccc5c4)nc3c2)c1` was -2.82% (inactive).
Under `NNC(=O)c1cnn(-c2ccccc2)c1C(F)(F)F` stands 3.06% (inactive).

The values are drawn from PubChem BioAssay AID1346378 (National Center for Advancing Translational Sciences (NCATS), 2018).
